# Assay outcomes deposited in PubChem by National Center for Advancing Translational Sciences (NCATS).
# Marburg entry inh = qHTS for inhibitors of binding or entry into cells for Marburg Virus. Potency, µM (titrated, usually from 37.8 µM), for the others: at the highest dose activity change, negative = inhibition, actives largely listed as inhibitors. 1.8% of 300,000 active. Marburg virus pseudotyped entry inhibition, cell reporter; calls by dose curve; tested in HEK293 cells; further: potency means the concentration at half of the fitted maximal effect
# FMDV antiviral = High Throughput Screening for Foot and Mouth Disease Virus Antivirals. FMDV antiviral cell-based qHTS. Potency, µM (highest dose often 57.9 µM), without a hit: top-dose activity change, negative = inhibition, actives largely listed as inhibitors. 1.2% of 410,000 active. AID 1159524, 2015; calls by dose curve; tested in HEK293T cells; further: read-out not given here; potency means the concentration at half of the fitted maximal effect; nearly all actives have a fitted effect of over 45% in size
# Lassa entry inh = qHTS for Inhibitors of binding or entry into cells for Lassa Virus; Lassa virus pseudotype entry inhibition, cell reporter; Potency, µM (doses to about 37.9 µM), inactives show at the top dose activity change, negative = inhibition, usual class: inhibitors; 1.2% of 300,000 active; AID 540256, 2011; calls by dose curve; tested in HEK293 cells; further: potency means the concentration at half of the fitted maximal effect; nearly all actives have a fitted effect of over 50% in size
# HCMV antiviral = qHTS Assay for inhibitors of the human cytomegalovirus (HCMV); activity change, negative = inhibition, % at 57.5 µM; 4.5% of 410,000 active; HFF cells, HCMV-luciferase reporter, 72 h; stronger effect = lower value; in the data active means activity change below about -60%; inconclusive means no clear call, values can overlap the other calls; inactive means above about -39%
#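 Inhibition of viral replication was scored as loss of reporter luminescence in HFFs infected with HCMV-luciferase (MOI 1 PFU/cell) for 72 h; compounds tested at 2 doses, normalized to buffer and Salinomycin controls.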
# * = called active by the depositor; ? = inconclusive; . = no result given; ! = repeats disagree; [ ] = dose if it differs, or a comment. Sampled rows, rich in hits. Any-hit rate of the full collection: about 6.2%. On the % scale 0 is the no-effect control and ±100 the full control effect.
SMILES,Marburg entry inh,FMDV antiviral,Lassa entry inh,HCMV antiviral
Cc1cccc2sc(NC(=O)c3ccc(OCC4CCCO4)cc3)nc12 (stereo not given),?,?,25.7%,0.0
COc1ccc(NC(=O)Cc2ccc(NC(=O)N3CCCCc4ccccc43)cc2)c(OC)c1,.,-20.0%,-15.5%[46.1 µM],34.7
CC1(c2nnnn2-c2ccc3c(c2)OCCO3)CCC(=O)N1Cc1cccnc1 (stereo not given),.,-4.7%,.,-4.0
Cc1nc2c(c(=O)c3ccccc3n2C)c(=O)n1C1CCCCCC1,?,23.8%,14.9%,-17.0
OCc1ccc(-c2ccc(-c3ccc(CO)s3)o2)s1,.,11.1%,.,.
COc1ccc(C=C2CS(=O)(=O)CC(=Cc3ccc(OC)cc3)C2=O)cc1,.,12.6µM*,.,-99.2*
C=CCOc1ccccc1C(=O)/C=C1/C(=O)Nc2ccccc21,.,39.8µM*,.,-102.9*
CCOc1ccc(-c2cc(C(=O)NCCCn3ccnc3)c3ccccc3n2)cc1,.,6.4%,.,-10.0
O=C(Nc1ccc(-c2nc3cccnc3s2)cc1)c1ccco1,.,27.1%,.,41.5
COC(=O)c1c(C(=O)OC)c2c3cc(OC)c(OC)cc3cc([Si](C)(C)C)n2c1C(=O)OC,24.3%[14.2 µM],.,.,.
O=C(c1ccc([N+](=O)[O-])o1)N1CCN(c2nc3c(F)cc(F)cc3s2)CC1,?,0.0%,2.8%,2.3
COc1ccc(CNC(=O)c2cccc3c(-c4cccnc4)coc23)cc1OC,.,?,.,-86.0*
CCOC(=O)C1(CCOc2ccccc2)CCN(C(=O)c2ccc(-n3cccn3)cc2)CC1,?,22.4µM*,?,?
O=C(CSc1ncn[nH]1)NCCc1ccccc1,13.5%,-9.1%,-4.0%,7.2
CCOC(=O)CN1C(=O)[C@]2(OC[C@@H]3Cc4ccccc4[C@H]3C=C2C)c2ccccc21,-22.0%[14.2 µM],.,.,.
CCOC(=O)Nc1cc(OC)cc2ccc(C)nc12,.,-17.6%,.,-34.2
CS(=O)(=O)N(CC(=O)Nc1ccccc1C(=O)NCc1ccco1)c1ccccc1F,1.2%[46.1 µM],17.8%,13.7%,-36.1
CC(=O)Nc1ccc(-c2nnc3n(CC(C)C)c(=O)c4ccccc4n23)cc1,?,-18.2%,-2.7%[46.1 µM],-7.6
COc1ccc(CCNC(=O)CN(c2ccccc2)S(=O)(=O)N(C)C)cc1,?,-21.7%,0.0%[46.1 µM],-7.2
CCn1c(=O)cc(SCC(=O)Nc2ccc(C)cn2)c2ccccc21,.,25.0%,.,-94.6*
C[C@H]1CCC/C=C/[C@@H]2C[C@H](O)C[C@H]2[C@H](O)[C@H](S(=O)c2ccc(O)cc2)CC(=O)O1 (stereo not given in full),?,-18.9%,1.26µM*,-98.8*
CCCC(=O)Nc1ccc(C(=O)N/N=C/c2ccc([N+](=O)[O-])o2)cc1,11.6µM*,?,?,-94.8*
COc1cccc(F)c1-c1nc2ccccc2n1C(C(=O)Nc1c(C)cccc1C)c1ccccc1 (stereo not given),.,.,.,-33.3
CCCCn1c(SCC(=O)N2c3ccccc3Sc3ccccc32)nc2c1c(=O)n(C)c(=O)n2C,11.2µM*,?,?,2.7
CCCCOC(=O)c1ccc(NC(=S)NC(=O)c2c(Br)c(C)nn2C)cc1,?,-15.6%,4.0%,-64.2*
SMILES,Marburg entry inh,FMDV antiviral,Lassa entry inh,HCMV antiviral
COc1c(C(N)=O)cc(-c2ccc(Cl)cc2)cc1-c1ccc(S(N)(=O)=O)cc1,.,.,25µM*,.
CC(=O)Nc1cccc(-c2ccnc3c2CC(C)(C(=O)NCCc2ccccc2)O3)c1 (stereo not given),.,-15.6%,.,-88.2*
COc1cccc(-c2cc(C(=O)N3CCN(Cc4ccccc4)CC3)no2)c1,6.8%,13.9%,-3.2%,23.1
Cc1c(C)c2c(cc(C)c3c(-c4ccc(Br)cc4)coc32)oc1=O,-21.6%[46.1 µM],-6.1%,15.0%[46.1 µM],-15.5
O=C(N/N=C\c1cccc(Cl)c1)c1n[nH]c2c1CCCC2,?,7.3%,?,80.9
O=c1c2[nH]c3ccccc3c2ncn1CCC1=CCCCC1,?,51.9%,3.8%,43.3
COc1cccc(-c2csc(N3CCN(C(=S)Nc4cccc(C)c4)CC3)n2)c1,.,-22.5%,.,-67.1*
Cc1nn2c(=O)cc(COC(=O)c3cccc(NC(=O)c4cccs4)c3)nc2s1,.,10µM*,20.3%[46.1 µM],-11.4
Cc1ccccc1C(=O)Nc1ccc2nc(SCC(=O)N(C)c3ccccc3)sc2c1,4.6%[46.1 µM],-42.7%,?,?
O=C(CSc1nc2ccccc2[nH]1)Nc1nc(-c2ccc(Br)cc2)cs1,?,22.4µM*,?,23.1
COC(=O)c1cc(NC(=O)CN(c2cccc(OC)c2)S(=O)(=O)c2ccccc2)ccc1Cl,15.8µM*,?,10µM*,?
CN(C)CC(=O)N1CC(=O)N2[C@H](CO)[C@@H](c3ccc(Br)cc3)[C@H]2C1,.,.,.,-8.5
COc1cc(OC)c(NC(=O)Cn2c(=O)oc3cc(S(=O)(=O)N4CCCC4)ccc32)cc1Cl,.,0.0%,?,0.0
COc1ccccc1NS(=O)(=O)c1cn(C)c(C)n1,.,0.0%,1.4%[46.1 µM],-3.6
CCOc1ccc2nc(NC3=NC(c4ccc(OC)cc4)CC(=O)N3)nc(C)c2c1 (stereo not given),?,.,?,-70.4*
Brc1ccc(CSc2nccn2-c2ccccc2)cc1,?,-0.5%,-23.2%,-73.1*
CN(Cc1cccs1)C(=O)COc1ccc(-c2nnco2)cc1,2.1%,25.7%,12.5%,-100.1*
COc1nnc(-c2ccc(N3CCCCC3)c(NC(=O)C3CCCCC3)c2)c2ccccc12,2.0%,?,16.6%,-100.8*
CCOC(=O)c1cc2ccccc2n1C1CCN(CCc2ccccc2)CC1,.,-0.7%,.,-9.6
COc1ccc(CNC(=O)c2cc(-c3ccc(C)cc3)nc3n[nH]c(-c4ccc(Br)cc4)c23)cc1,.,-24.8%,-6.0%[46.1 µM],11.7
COc1ccccc1N(CC(=O)NCCSCc1ccccc1)S(=O)(=O)c1ccc(C)cc1,?,35.5µM*,?,-63.1*!
Cc1ccccc1NC(=O)c1cc(C(=O)c2cc(Cl)ccc2O)cn(-c2ccccc2C)c1=O,?,?,?,-65.2*
N#Cc1cccc(NC(=O)N2CCCC3(CCN(S(=O)(=O)c4ccccc4)CC3)C2)c1,.,-10.9%,.,.
Cc1ccccc1CNC(=O)c1ccccc1NC(=O)c1nsc2ccccc12,.,0.0%,15.3%[46.1 µM],0.0
